High-throughput results from PubChem BioAssay.
MEKK2wt PB1 HTS = raises or lowers MEK5 binding to wildtype human MEKK2 PB1 domain | Q9Y2U5 | binding response (% of control), % at 10 µM | AID 1531 | actives 1.1% (n = 290,000) | bead flow cytometry, Alexa488-MEK5 binding to MEKK2 WT; actives lie on both sides; in the data active = binding response below about 67% or above about 130%
SKN-1 block = inhibitors of C. elegans SKN-1; C. elegans VP596 Pgst-4::GFP/RFP ratio, acrylamide-induced, 24 h; inhibition, % at 21.8 µM; actives 0.49% (n = 360,000); AID 624304;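 active = interference check ratio from 0.5 to 1.5 plus GFP to RFP signal ratio inhibition reaching or exceeding a fixed threshold, cut at about 30% in these data, passing the limit was not always enough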
NRP1-CendR mod = NRP-1/CendR interaction modulation; O14786; FAM-RPARPAR peptide binding to NRP-1, fluorescence polarization; inhibition, % at 25 µM; actives 0.85% (n = 360,000); AID 602438;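 active = inhibition or corrected inhibition above about 18%, plus a signal ratio from 0.5 to 1.5, limit read from the data, passing the limit was not always enough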
Target sequence (O14786 whole entry, looked up): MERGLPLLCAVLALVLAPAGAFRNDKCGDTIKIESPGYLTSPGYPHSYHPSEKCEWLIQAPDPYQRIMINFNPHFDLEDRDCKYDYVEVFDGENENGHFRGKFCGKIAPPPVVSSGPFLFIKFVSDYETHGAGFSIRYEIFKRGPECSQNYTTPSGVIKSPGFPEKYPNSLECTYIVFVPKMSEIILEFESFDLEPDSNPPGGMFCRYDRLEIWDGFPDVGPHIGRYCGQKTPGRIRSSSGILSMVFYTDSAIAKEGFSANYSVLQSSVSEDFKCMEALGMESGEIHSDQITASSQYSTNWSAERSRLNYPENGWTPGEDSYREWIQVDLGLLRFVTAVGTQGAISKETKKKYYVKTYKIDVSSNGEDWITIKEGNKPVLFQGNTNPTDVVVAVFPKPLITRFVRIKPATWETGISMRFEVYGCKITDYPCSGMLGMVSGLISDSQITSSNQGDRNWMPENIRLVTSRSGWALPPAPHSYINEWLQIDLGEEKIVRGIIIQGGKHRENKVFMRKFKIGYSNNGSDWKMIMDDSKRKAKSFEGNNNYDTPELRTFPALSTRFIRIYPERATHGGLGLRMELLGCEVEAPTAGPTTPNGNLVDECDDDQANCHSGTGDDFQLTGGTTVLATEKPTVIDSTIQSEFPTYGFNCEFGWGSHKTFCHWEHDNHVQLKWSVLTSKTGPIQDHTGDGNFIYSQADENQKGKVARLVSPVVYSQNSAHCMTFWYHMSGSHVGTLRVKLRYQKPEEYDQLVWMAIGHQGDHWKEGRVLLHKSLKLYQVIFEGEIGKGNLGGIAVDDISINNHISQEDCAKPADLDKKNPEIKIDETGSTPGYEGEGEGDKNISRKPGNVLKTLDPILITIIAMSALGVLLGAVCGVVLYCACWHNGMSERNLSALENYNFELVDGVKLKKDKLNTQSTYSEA
MEKK3 PB1 HTS = modulators (inhibitors or enhancers) of MEK5 binding to human MEKK3 PB1 domain; Q99759; actives 1.4% (n = 290,000); bead-based flow cytometry, Alexa488-MEK5 binding to MEKK3; actives lie on both sides; 0 = blocked by unlabeled MEK5, 100 = vehicle; binding response (% of control), % at 10 µM; AID 1529;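 active = binding response more than 3 SD above or below the average of its plate-row segment, actives on both sides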;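 also: Alexa488 bead fluorescence after subtracting the streptavidin-only scavenger bead signal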
MEKK2 mut-MEK5 = signal of MEK5 binding to mutant human MEKK2 PB1 domain | AID 1530 | percent response, % at 10 µM | actives 0.35% (n = 290,000) | bead flow cytometry, Alexa488-MEK5 binding to MEKK2 mutant; in the data active = percent response above about 24%, passing the limit was not always enough
Hits are given with their value; i = inactive; nt = no result shown; [ ] = remark or other dose. Sampled rows, rich in hits. Any-hit rate of the full collection: about 3.2%.

SMILES | MEKK2wt PB1 HTS | SKN-1 block | NRP1-CendR mod | MEKK3 PB1 HTS | MEKK2 mut-MEK5
CCCn1c(=S)[nH]c2sc3c(c2c1=O)CCCC3 | i | i | i | i | i
O=C1OC(c2ccc3ccccc3c2O)(c2ccc3ccccc3c2O)c2ccccc21 | nt | i | 25.6 | nt | nt
C=CCOC(=O)COc1ccc2c3c(c(=O)oc2c1)CCCC3 | nt | i | i | nt | nt
CC(C)Oc1ccc(F)cc1-c1cc(C(=O)NCc2ccc(F)cc2)[nH]n1 | nt | i | 27.4 | nt | nt
O=C(CCCOc1ccccc1)N1CCc2ccccc2C1 | i | i | i | i | i
COc1ccc([N+](=O)[O-])cc1NC(=O)C(C)OC(=O)CSC(C)C(=O)Nc1cc(C)on1 (stereo not drawn) | nt | 37 | i | nt | nt
COc1cccc(CN2CCN(Cc3ccco3)CC2)c1 | i | i | 22 | i | i
Cc1csc(SC(C)C(=O)NCc2ccc3c(c2)OCO3)n1 (stereo not drawn) | i | i | 26 | i | i
CS(=O)(=O)Nc1ccccc1-c1ccc2nccn2c1 | nt | i | i | nt | nt
NCc1cc2c3c(c1)CCCN3CCC2 | i | i | 39.8 | i | i
Cc1ccc(CNS(=O)(=O)c2ccc(-c3cnc(C4CC4)o3)cc2)cc1 | i | i | 20.8 | i | i
CCc1ccc(NC(=O)N(Cc2ccco2)C(C)c2cccs2)cc1 (stereo not drawn) | i | i | 32 | i | i
CCc1ccc(NS(=O)(=O)c2c(C(=O)N3CCCCCC3)c(C)n(C)c2C)cc1 | i | i | 28 | i | i
CCCNC(=O)c1cc(C2CCCCN2S(=O)(=O)c2ccccc2)on1 (stereo not drawn) | nt | i | i | nt | nt
CC1CN(CC(=O)Nc2cccc(C(=O)Nc3cccc(C(F)(F)F)c3)c2)CC(C)O1 (stereo not drawn) | i | i | i | i | i
COc1cccc(N2[C@@H](CC(C)=O)c3ccccc3S2(=O)=O)c1 | i | i | 22 | i | i
O=C1CCC[C@@H]2Cc3nc4cc5c(cc4cc3[C@@H]3CCN1[C@H]23)OCO5 | nt | i | 24 | nt | nt
Cc1ccc(S(=O)(=O)N2CCN(Cc3ccco3)CC2)c(C)c1 | i | i | i | i | i
CC1(Oc2cccnc2Cl)CCN(Cc2ccc(OC(F)(F)F)cc2)C1 (stereo not drawn) | nt | i | i | nt | nt
CCOc1ccc(Cl)cc1-c1cc(C(=O)Nc2ccc(F)cc2)[nH]n1 | nt | i | i | nt | nt
Cc1ccc(S(=O)(=O)N2C[C@H]3C(=O)C[C@@H](c4ccccc4)N(S(C)(=O)=O)[C@H]3C[C@H]2c2ccccc2)cc1 | nt | i | i | nt | nt
C=CCOc1cccn2c(N(C)C(=O)c3ccc(OC)cc3)c(CC)nc12 | nt | i | i | nt | nt
O=C(NC1CCS(=O)(=O)C1)/C(=C/c1ccc(Cl)cc1)NC(=O)c1ccccc1 (stereo not drawn) | i | i | i | i | i
Cc1c(C)n(C)c2ccc(C(=O)NCCCN3CCCCC3)cc12 | 154 | i | i | i | 25
CC1CC(C)CN(CCCSc2ccccc2)C1 (stereo not drawn) | i | i | 29.5 | i | i
SMILES | MEKK2wt PB1 HTS | SKN-1 block | NRP1-CendR mod | MEKK3 PB1 HTS | MEKK2 mut-MEK5
COc1ccc(CN(C(=O)c2oc3ccccc3c2C)C2CCS(=O)(=O)C2)cc1 (stereo not drawn) | i | 36 | i | i | i
Cc1nnc(SCCn2c(N3CC(C)CC(C)C3)nc3c2c(=O)n(C)c(=O)n3C)s1 (stereo not drawn) | i | 41 | i | i | i
CC(C)(C)Nc1nc(Nc2ccc([N+](=O)[O-])cc2)nc(NC(C)(C)C)n1 | i | i | i | i | i
CCCCOC(=O)CCN1C(=O)/C(=C2\SC(=S)N(CCC(=O)OCCCC)C2=O)SC1=S | i | i | 28 | i | i
CN(C)C(=O)c1cccc(COc2ccc(N3C(N)=NC(N)=NC3(C)C)cc2Cl)c1 | nt | i | i | nt | nt
CN(C)CCCN(C(=O)c1ccc(S(=O)(=O)N2CCc3ccccc3C2)cc1)c1nc2ccc(F)cc2s1 | 252 | i | i | i | 71
CCC1CCCCN1C(=O)CCn1c(=O)oc2ccccc21 (stereo not drawn) | nt | i | i | nt | nt
O=C(CN1C(=O)CCS(=O)(=O)c2ccccc21)NCc1ccc2c(c1)OCO2 | i | i | i | i | i
Cc1[nH]n(-c2ccccc2)c(=O)c1C=NCc1ccncc1 | i | i | i | i | i
Cc1cc(C)n(-c2nc3ccccc3n3cnnc23)n1 | i | 38 | i | i | i
C=CCn1c(-c2ccccc2)cc(SC)c(C#N)c1=O | i | i | i | i | i
COc1ccc(S(=O)(=O)/N=C2\C=C(Nc3ccc(O)cc3)C(=O)c3ccccc32)cc1 | i | i | i | i | i
O=C(Nc1ccccc1F)C1CCCC1 | nt | 41 | i | nt | nt
O=C(OCc1cc(=O)n2ccsc2n1)c1ccc(OC(F)F)cc1 | nt | i | i | nt | nt
O=C(CC1CCCC1)N1CCN(S(=O)(=O)c2cccc(F)c2)CC1 | nt | i | i | nt | nt
CCOC(=O)C(=CNc1ccc(N2CCCCC2)c(S(=O)(=O)Nc2ccccc2OC)c1)C(=O)OCC | nt | i | 35.6 | nt | nt
CC(Oc1ccc(Cl)cc1Cl)C(=O)Nc1ccncc1 (stereo not drawn) | i | i | i | i | i
CCN(CC)c1ccc(S(=O)(=O)N2CCOCC2)cc1NC(=O)CN1C(=O)NC2(CCCC2)C1=O | i | i | i | i | i
O=C(CC(O)c1ccccc1)Nc1ccccn1 (stereo not drawn) | nt | i | i | nt | nt
COc1ccc(-c2ccccc2)cc1NC(=O)C1(C)CCN1C(=O)C(C)C (stereo not drawn) | nt | i | i | nt | nt
COc1ccc(CC(=O)N2N=C(C)CC2(O)c2cccnc2)cc1 (stereo not drawn) | i | i | i | i | i
COc1cccc(/C=C2/Sc3ccc(C(=O)NCCN4CCCC4)cc3NC2=O)c1 | 188.0 | i | i | i | 30.0
COc1ccc(-c2nnc(-c3cc4c(ccc5ccccc54)oc3=O)o2)cc1 | i | i | i | i | i
CC(C)C[C@@H](COCc1cccc(Cl)c1)N1CCN(C(=O)c2ccc(C(F)(F)F)cc2)CCC1=O | nt | i | i | nt | nt
COc1cccc(-c2nnc(Nc3nc4c(F)cccc4s3)o2)c1 | i | i | 33 | i | i
SMILES | MEKK2wt PB1 HTS | SKN-1 block | NRP1-CendR mod | MEKK3 PB1 HTS | MEKK2 mut-MEK5
O=C(COC(=O)c1ccc[nH]c1=O)NC1CCCCC1 | i | i | i | i | i
O=C1N=C(C=c2ccc(=Cc3[nH]c(=O)[nH]c3O)cc2)C(=O)N1 | i | nt | nt | i | i
CCc1cc(CNC(=O)C2CCC(=O)N(Cc3ccccc3F)C2)on1 (stereo not drawn) | nt | i | i | nt | nt
O=C(O)c1ccc(N=N/C(=N\Nc2ccc(C(=O)O)cc2)c2ccccc2)cc1 | nt | i | 34 | nt | nt
O=C(CCn1c(=O)[nH]c2ccsc2c1=O)N1CC(=O)N(CCc2ccccc2)C(=O)C1 | i | i | i | 74[inhibitor] | i
CCCCCn1c(=O)[nH]c2cc(C(=O)N3CCN(C(=O)OCC)CC3)ccc2c1=O | i | i | i | i | i
O=C(/C=C/Nc1ccc(F)cc1Br)c1ccccc1 | i | 37.0 | i | i | i
COC(=O)C1CCC(=S)N1C(=O)c1ccccc1 (stereo not drawn) | i | i | i | i | i
COc1ccc(OC)c(NC(=O)Nc2c(O)ccc3ccccc23)c1 | nt | i | i | nt | nt
COC(=O)CN1C(=O)[C@H]2[C@@H](/C=C/c3ccccc3)N3C(=O)CN(Cc4ccc(-c5ccccc5)cc4)C(=O)[C@@]3(C)[C@H]2C1=O | nt | i | i | nt | nt
Cn1c(=O)c2c(nc(CN3CCN(C(=O)c4ccco4)CC3)n2Cc2ccc(F)cc2)n(C)c1=O | i | i | 28.4 | i | i
COC(=O)C1=C(C)N(CCCC(=O)O)C(=O)NC1c1ccc(OC)cc1 (stereo not drawn) | i | i | i | i | i
